In PubChem BioAssay (NCATS):
Results filed as inconclusive are left out. Activity calls are given as the source filed them. Unless noted, the call rests on the fitted dose curve; in most records, active means well fitted curve in the direction sought with a large enough effect; inconclusive means small, poorly fitted or top-dose-only effect, or another doubt; inactive means no such curve, though single readings can be large; an effect the other way counts as inactive or inconclusive.

Tests used:
[1] = qHTS to identify inhibitors of the type 1 interferon - major histocompatibility complex class I in skeletal muscle: primary screen against the NCATS Pharmaceutical Collection (AID 1347407);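 further: luminescence of HiBiT knocked into endogenous HLA-B as interferon-induced MHC class I level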; further: potency means the concentration at half of the fitted maximal effect
How it was run: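 A qHTS format is used: 8-point, 1:5 compound series with 46 uM top final concentration, applied alongside 4 ng/ml IFN-beta to HLA-B*08:01-HiBiT knock-in myoblasts. Luminescence is measured after 24 h treatment.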

[2] = qHTS for inhibitors of adenylyl cyclases using a fission yeast platform: a pilot screen against the NCATS LOPAC library (AID 1347410);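 further: plate controls were DMSO vehicle for no effect and DPI positive control for full effect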
How it was run: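 Inhibition of GNAS-stimulated AC9 activity in S. pombe was inferred from derepression of a PKA-repressed fbp1-GFP reporter, measured as cytometric fluorescence after 18 h at 30C with compounds at up to 57 µM.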

[3] = molecular target: Protein phosphatase 1D (Homo sapiens) (UniProt O15297); experiment: RapidFire Mass Spectrometry qHTS Assay for Modulators of WT P53-Induced Phosphatase 1 (WIP1) (AID 1347424);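 further: amount of dephosphorylated VEPPL-S-QETFS peptide product formed by WIP1; series mostly up to about 63 µM; plate controls were DMSO wells for no effect and GSK830371 inhibitor control at 10 µM for full effect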
How it was run: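 Mass-spectrometric measurement of dephosphorylated peptide after a 5 min room-temperature reaction of 10 nM WIP1 with 2 uM phosphopeptide, following 1 h compound preincubation in 30 mM MgCl2 buffer.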

[4] = molecular target: Protein phosphatase 1D (Homo sapiens) (UniProt O15297); experiment: Rhodamine-PBP qHTS Assay for Modulators of WT P53-Induced Phosphatase 1 (WIP1) (AID 1347425); further: % of control where 0% means no effect
How it was run: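 Steps: enzyme with Rh-PBP sensor and compounds, room-temperature incubation of 1 hr, baseline read, addition of VEPPL-pS-QETFS (10 uM final), kinetic fluorescence reads at 525/598 nm. Activity equals final minus baseline signal.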

[5] = Validation qHTS assay for inhibitors of Activation Induced Cytidine Deaminase (AID): UDG Counterscreen signal (AID 1347427); further: 0% is about no effect
How it was run: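 Fluorescence at 560 nm excitation, 665 nm emission reports UDG signal after 250 mM NaOH (2x) addition and 30 min. Enzymes (AID 1 uM, UDG 2 U/mL, at 4/3x) preincubated 10 min with compound, then 4 h with 4x 250 nM DJC20/DJC23 substrate at room temperature.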

[6] = molecular target: Single-stranded DNA cytosine deaminase (Homo sapiens) (UniProt Q9GZX7); experiment: Validation qHTS assay for inhibitors of Activation Induced Cytidine Deaminase (AID): AID signal (AID 1347429); further: on the % scale 0 is the no-effect control and ±100 the full control effect
How it was run: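 Steps: dispense AID with UDG; pin-transfer compound up to 114 uM final; add DJC20/DJC23 substrate and hold 4 hr at room temperature; add NaOH, hold 30 min; read FRET signal (540/590 nm).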

[7] = Primary qHTS for inhibitors of La Crosse Virus (LACV) - induced cell death in SH-SY5Y cells (AID 1508616);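 further: top concentration of the series differs between compounds; 0% = infected DMSO wells and 100% = uninfected DMSO wells; higher means more rescue of cells from virus-induced death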
How it was run: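 SH-SY5Y, 6000 cells/well; cpd via pin tool in DMSO; LACV 0.01 MOI; 6 d 37C 5% CO2; ATPLite, 5 min RT; luminescence normalized to ±virus DMSO controls.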

[8] = A High-Content qHTS Against Drug Library for the Identification of Small Molecules that Inhibit DYT1 Early Onset Primary Dystonia-Associated Cell Pathology (AID 1645839; calls by dose curve; further: series mostly up to about 46 µM)
How it was run: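 Induced EGFP-delE TorsinA cells are imaged after 48 h of compound treatment. Punctate fusion-protein distribution gives the %pathology value, while nuclei counts flag toxicity. Wild-type EGFP-hTOR1A cells define the normal pattern.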

[9] = molecular target: Cytochrome P450 2D6 (Homo sapiens) (UniProt P10635); experiment: Cytochrome P450 family 2 subfamily D member 6 (CYP2D6) small molecule antagonists: luciferase biochemical (cell-free) qHTS assay (AID 1645840; active means well fitted curve in the direction sought with a large enough effect in the repeat runs; an effect the other way counts as inactive or inconclusive; further: nearly all actives have a fitted effect of over 55% in size; further: potency means the concentration at half of the fitted maximal effect)
How it was run: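 P450-Glo CYP2D6 system: proluciferin substrate converted by enzyme to luciferin, read by luminescence proportional to activity. Enzyme-substrate mix with compound 10 min at room temperature, then NADPH regeneration 1 h before detection reagent.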

[10] = molecular target: Calcium and integrin-binding protein 1 (Homo sapiens) (UniProt Q99828); experiment: Validation qHTS for Identification of Calcium Integrin Binding protein 1 (CIB1) Competitor (AID 1508618); further: on the % scale 0 is the no-effect control and ±100 the full control effect
How it was run: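 In this qHTS validation, the LOPAC set (up to 114 uM) was tested for blocking CIB1 binding to a fluorescein-tagged alphaIIb peptide, with FP detection at 480/540 nm.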

[11] = molecular target: Calcium and integrin-binding protein 1 (Homo sapiens) (UniProt Q99828); experiment: Primary qHTS for Identification of Calcium Integrin Binding Protein 1 (CIB1) Competitor (AID 1508620);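 further: GST tagged CIB1 binding a fluorescein labelled alphaIIb integrin peptide tracer; top concentration of the series differs between compounds; on the % scale 0 is the no-effect control and ±100 the full control effect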
How it was run: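 Fluorescence polarization competition: CIB1-GST (1 uM final) preincubated with compound 15 min at room temperature, then FITC-labeled alphaIIb peptide (100 nM final) added for another 15 min. Polarization read at Ex 480/Em 540.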

[12] = Counterscreen qHTS for small molecule stabilizers of the endoplasmic reticulum resident proteome: GLuc-NoTag assay (AID 1508627);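 further: series mostly up to about 76 µM; 0% = thapsigargin alone and -100% = DMSO vehicle control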
How it was run: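 Secreted GLuc lacking the SERCaMP modification is measured in SH-SY5Y cells exposed to compound for 19 h and then to thapsigargin (100 nM, 4 h) to deplete ER calcium; hits retested at 11 concentrations, up to 76.6 uM.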

[13] = Confirmatory qHTS for small molecule stabilizers of the endoplasmic reticulum resident proteome: Secreted ER Calcium Modulated Protein (SERCaMP) assay (AID 1508628); further: nearly all actives have a fitted effect of over 40% in size; further: potency means the concentration at half of the fitted maximal effect
How it was run: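 Reporter secretion upon ER calcium depletion (100 nM thapsigargin, 4 h, 37C) is measured as medium luminescence with coelenterazine, after 16 h compound pretreatment of SH-SY5Y-GLuc-SERCaMP cells; primary at three concentrations up to 38.3 uM, follow-up at 11 (up to 76.6 uM).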

[14] = Cell Viability qHTS for small molecule stabilizers of the endoplasmic reticulum resident proteome (AID 1508629); conditions: cell viability counter-screen, 100 nM thapsigargin for final 4 h;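 further: human SH-SY5Y neuroblastoma cells carrying the GLuc-SERCaMP reporter; compound exposure about 46 h in total before the viability read; on the % scale 0 is the no-effect control and ±100 the full control effect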
[15] = qHTS to identify inhibitors of the type 1 interferon - major histocompatibility complex class I in skeletal muscle: primary screen against the NCATS Mechanism Interrogation Plate v5.0 (MIPE) Libary (AID 1347411);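 further: plate controls were vehicle for no effect and reference inhibitor for full effect; nearly all actives have a fitted effect of over 65% in size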
How it was run: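 Seed engineered human myoblasts (HLA-B HiBit) in medium without dexamethasone containing 4 ng/ml IFN-beta; after 1 hr add compound titrations (top 46 uM final). Incubate 24 hrs at 37 C, lyse 10 min with HiBiT reagent, read luminescence.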

[16] = Primary qHTS for small molecule stabilizers of the endoplasmic reticulum resident proteome: Secreted ER Calcium Modulated Protein (SERCaMP) assay (AID 1508630); further: on the % scale 0 is the no-effect control and ±100 the full control effect
How it was run: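 The SH-SY5Y reporter protocol was run at 3 concentrations up to 38.3 uM (primary) or 11 concentrations (follow-up): 16 h compound, 100 nM thapsigargin for 4 h, then extracellular luciferase luminescence.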

Chain of Calcium and integrin-binding protein 1 (Homo sapiens) (Q99828 whole entry, looked up): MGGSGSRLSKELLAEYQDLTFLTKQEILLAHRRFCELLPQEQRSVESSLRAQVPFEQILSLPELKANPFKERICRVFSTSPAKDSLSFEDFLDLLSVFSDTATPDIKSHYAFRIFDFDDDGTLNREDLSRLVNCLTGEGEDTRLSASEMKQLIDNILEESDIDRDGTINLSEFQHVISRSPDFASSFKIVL
Chain of Cytochrome P450 2D6 (Homo sapiens) (P10635 whole entry, looked up): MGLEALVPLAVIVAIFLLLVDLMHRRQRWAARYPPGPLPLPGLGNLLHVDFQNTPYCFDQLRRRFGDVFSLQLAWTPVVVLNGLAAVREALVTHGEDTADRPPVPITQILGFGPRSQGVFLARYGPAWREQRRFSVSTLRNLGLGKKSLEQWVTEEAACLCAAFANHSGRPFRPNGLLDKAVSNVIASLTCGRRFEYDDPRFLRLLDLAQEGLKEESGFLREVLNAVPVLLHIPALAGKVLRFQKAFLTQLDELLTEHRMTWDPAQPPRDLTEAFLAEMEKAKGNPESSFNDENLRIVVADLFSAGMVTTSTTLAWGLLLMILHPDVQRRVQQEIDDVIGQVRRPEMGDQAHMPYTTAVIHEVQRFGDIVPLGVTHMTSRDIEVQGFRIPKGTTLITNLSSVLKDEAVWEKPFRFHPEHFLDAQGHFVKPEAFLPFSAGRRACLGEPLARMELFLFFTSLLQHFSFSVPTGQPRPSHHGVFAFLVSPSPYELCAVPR
Chain of Single-stranded DNA cytosine deaminase (Homo sapiens) (Q9GZX7 whole entry, looked up): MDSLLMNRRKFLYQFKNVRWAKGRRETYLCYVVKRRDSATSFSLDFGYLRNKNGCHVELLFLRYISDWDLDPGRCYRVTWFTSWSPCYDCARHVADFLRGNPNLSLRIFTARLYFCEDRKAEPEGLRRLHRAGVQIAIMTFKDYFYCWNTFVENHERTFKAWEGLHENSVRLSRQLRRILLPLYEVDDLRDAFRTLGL
Chain of Protein phosphatase 1D (Homo sapiens) (O15297 whole entry, looked up): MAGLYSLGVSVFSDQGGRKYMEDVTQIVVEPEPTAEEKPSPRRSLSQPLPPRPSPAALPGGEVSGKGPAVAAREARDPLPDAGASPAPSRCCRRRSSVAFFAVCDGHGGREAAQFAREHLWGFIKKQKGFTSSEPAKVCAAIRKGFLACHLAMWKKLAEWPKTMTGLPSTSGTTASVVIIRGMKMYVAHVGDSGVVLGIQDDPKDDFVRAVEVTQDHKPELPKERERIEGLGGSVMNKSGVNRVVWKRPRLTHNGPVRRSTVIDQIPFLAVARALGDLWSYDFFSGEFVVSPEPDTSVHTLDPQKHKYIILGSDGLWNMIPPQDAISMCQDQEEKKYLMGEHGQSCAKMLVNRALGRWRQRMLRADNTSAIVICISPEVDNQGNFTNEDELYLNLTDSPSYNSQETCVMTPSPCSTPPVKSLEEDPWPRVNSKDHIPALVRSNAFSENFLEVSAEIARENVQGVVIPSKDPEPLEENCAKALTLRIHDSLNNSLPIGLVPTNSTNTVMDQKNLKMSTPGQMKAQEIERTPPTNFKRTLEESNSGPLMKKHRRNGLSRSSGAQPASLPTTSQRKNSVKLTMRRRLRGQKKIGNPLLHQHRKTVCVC

NC(N)=NCCC[C@H](N)C(=O)O
inactive: activity change, negative = inhibition [1] -4.76% [at 3.83 µM] | outcome [2] | activity change, negative = inhibition [3] -3.57% [at 6.17 µM] | activity change, negative = inhibition [4] -0.0772% [at 4.81 µM] | Potency [5] | Potency [6] | outcome [7] | % pathology change, negative = correction [8] 17.5% [at 4.63 µM] | activity change, negative = inhibition [9] 2.59% [at 4.83 µM]

CC(=O)c1ccc2c(c1)N(CCCN(C)C)c1ccccc1S2
inactive: Potency [1] | outcome [2] | outcome [3] | outcome [4] | outcome [7] | outcome [10] | outcome [11] | Potency [12] | max response [14] -6.13%
active: Potency [13] 25.1 µM | Potency [9] 0.436 µM

CCCCc1ncc(/C=C(\Cc2cccs2)C(=O)O)n1Cc1ccc(C(=O)O)cc1
inactive: Potency [1] | outcome [2] | outcome [3] | outcome [4] | outcome [7] | outcome [11] | Potency [8] | Potency [9]

NC(=O)c1ncn([C@@H]2O[C@H](CO)[C@@H](O)[C@H]2O)c1N
inactive: Potency [1] | Potency [15] | outcome [3] | outcome [4] | outcome [7] | outcome [11] | Potency [8] | Potency [9]

CN1CCCCC1CCN1c2ccccc2Sc2ccc(S(C)=O)cc21 (stereo not drawn)
inactive: Potency [1] | outcome [3] | outcome [4] | outcome [7] | outcome [11] | Potency [12] | max response [14] -1.8%
active: Potency [13] 12.6 µM | Potency [9] 0.0219 µM

CCN(CC)CCCC(C)Nc1c2ccc(Cl)cc2nc2ccc(OC)cc12 (stereo not drawn)
inactive: Potency [1] | outcome [2] | outcome [3] | Potency [5] | Potency [6] | outcome [7]
active: Potency [9] 0.0776 µM

C=CCn1c(=O)n([C@@H]2O[C@H](CO)[C@@H](O)[C@H]2O)c2nc(N)[nH]c(=O)c21
inactive: Potency [1] | outcome [3] | outcome [4] | outcome [7] | outcome [11] | Potency [12] | Potency [13] | Potency [8] | Potency [9]

CCCCCCCCCCCCCCCC(=O)NCCO
inactive: Potency [1] | outcome [3] | outcome [4] | Potency [5] | Potency [6] | outcome [7] | outcome [11] | Potency [12] | Potency [16] | Potency [8]

CCN(CC)CCNC(=O)c1c(C)[nH]c(/C=C2\C(=O)Nc3ccc(F)cc32)c1C
inactive: outcome [2] | outcome [3] | outcome [7] | outcome [10] | outcome [11]
active: Potency [1] 10.5 µM

OCc1cc(C(O)CNCCCCCCOCCCCc2ccccc2)ccc1O (stereo not drawn)
inactive: Potency [1] | outcome [3] | outcome [4] | Potency [5] | Potency [6] | outcome [7] | outcome [10] | outcome [11] | Potency [16]

COc1ccc2[nH]c(S(=O)Cc3ncc(C)c(OC)c3C)nc2n1 (stereo not drawn)
inactive: Potency [1] | Potency [15] | outcome [3] | outcome [4] | outcome [7] | Potency [16] | Potency [8] | Potency [9]

C[C@H](NC(CCc1ccccc1)C(=O)O)C(=O)N1CCC[C@H]1C(=O)O (stereo partly drawn)
inactive: Potency [1] | outcome [2] | outcome [3] | outcome [4] | outcome [7] | outcome [10] | outcome [11] | Potency [8] | Potency [9]
